# “And” between values parts separate entries of the source, which are not always exact repeats. Equal entries are not always repeated. The source made the active and inactive calls.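 The calls were made as follows, unless noted: active = compounds whose cell count with miR-34 switched on is under 0.7 times the count with it off; inactive = the rest.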
# How the values were obtained:
# [1] = viability loss with induced miR-34 in A549 – imaging, A549 dox-inducible miR-34, nuclei and caspase counts, primary screen (AID 1347080); details: A549 miR-34 inducible, Hoechst nuclei count, 48 h; also: test concentration not given here
# [2] = MELAS cybrid and Rieske KO viability enhancers – cell-based, MELAS cybrids, Rieske KO mouse fibroblasts, CellTiter-Glo, primary screen (AID 1508586;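 active = mean z-score across replicates of 1.96 or higher in either the MELAS or the Rieske mutant cell line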;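 also: test concentration not given here; z relative to plate mean and SD of compound and empty wells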); details: low glucose
# [3] = galactose survival enhancers in mitochondrial complex I cybrids – cell-based, galactose medium, ATP luminescence, primary screen (AID 1645843;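 active = z-score of at least 1.8 in each of two replicates, scored against plate mean and spread of sample wells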;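 also: positive z means more ATP and so rescue of galactose-driven cybrid death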); details: complex I mutant cybrid cells, 72 h, stronger effect = higher value
# [4] = stronger effect = lower value, cell number ratio, induced over uninduced
# [5] = measured here: relative caspase fold change +Dox/-Dox
# [6] = measured here: total cells with miR-34 induction, stronger effect = lower value
# [7] = measured here: total cells without miR-34 induction
# [8] = MELAS cybrid survival, CellTiter-Glo 48 h, stronger effect = higher value
# [9] = Rieske KO mouse fibroblast survival, CellTiter-Glo 72 h
Compound,"fold change [1, 4]","fold change [1, 5]","cell count [1, 6]","cell count [1, 7]","z-score [2, 8]","z-score [2, 9]",z-score [3]
Nc1nc2ccccc2c(=O)[nH]1,0.901 (inactive),0.247,8880,9860,0.855 (inactive),-0.798,0.65 (inactive)
CCn1cnc(NC(=O)N(C)CC2Cc3ccccc3O2)n1 (centres undefined),0.971 (inactive),1.16,9520,9810,-0.133 (inactive),-0.0873,-0.62 (inactive)
O=C1CN(C(=O)c2ccncc2)CCN1Cc1ccc2c(c1)OCO2,0.914 (inactive),1.59,9040,9890,-0.12 (inactive),-0.568,-0.52 (inactive)
Cc1cc(NC(=O)Cn2ncc3cc(-c4ccc(F)c(F)c4)ccc32)n(C)n1,0.877 (inactive),0.515,4810,5490,0.668 (inactive),-0.0382,0.765 (inactive)
c1ccn2cc(CCNc3ncnc4nc[nH]c34)nc2c1,0.837 (inactive),1.9,8280,9890,-0.607 (inactive),-0.578,-0.4 (inactive)
OB(O)c1cc2ccccc2s1,0.864 (inactive),0.659,7300,8450,-0.459 (inactive),0.539,0.265 (inactive)
Cc1csc(CNC(=O)Cc2csc(-c3ccccc3)n2)n1,0.931 (inactive),1.12,8110,8710,0.125 (inactive),0.0782,-0.44 (inactive)
CC(=O)Nc1nc2c(s1)C(=O)NCCC2,0.907 (inactive),0.479,8770,9670,0.0141 (inactive),-0.403,0.685 (inactive)
O=C1CCC(CC(=O)N2CCc3[nH]nc(-c4ccc5c(c4)OCO5)c3C2)N1 (centres undefined),0.953 (inactive),1.24,9140,9600,-0.575 (inactive),-0.976,-0.52 (inactive)
O=C1CN(c2ccc(C(F)(F)F)cn2)CCN1Cc1ccc2c(c1)OCO2,0.887 (inactive),1.52,8410,9480,0.169 (inactive),-0.106,2.96 (active)
COc1ncccc1C(=O)N1CCOc2ccccc21,1 (inactive),1.28,8450,8420,0.0792 (inactive),-0.0817,-0.395 (inactive)
CN(C)c1ccc(C(=O)O)cc1,0.927 (inactive),0.253,8940,9650,-0.46 (inactive),0.0916,0.71 (inactive)
Cn1nc(-c2cccnc2)c2[nH]c(-c3ccccc3OC(F)F)nc21,0.875 (inactive),0.925,6510,7440,-1.45 (inactive),0.404,0.095 (inactive)
c1ccc(-c2ncc(-c3ccn[nH]3)s2)cc1,0.881 (inactive),0.808,8010,9090,2.65 (active),-0.462,-0.185 (inactive)
O=C1CN(c2ncnc3sccc23)CCN1C1CCCC1,0.857 (inactive),1.28,8070,9410,-1.24 (inactive),-0.154,1.98 (inactive)
CCOC(=O)c1c(C)nn(-c2ccc(N)cc2)c1C,0.897 (inactive),0.586,8580,9570,-0.251 (inactive),-0.884,-0.7 (inactive)
NNC(=O)c1ccc(-c2ccccc2Cl)o1,0.826 (inactive),0.386,7740,9360,0.702 (inactive),-0.293,0.765 (inactive)
CC(c1ncncc1F)[C@](O)(Cn1cncn1)c1ccc(F)cc1F (some centres undefined),0.956 (inactive) and 0.928 (inactive),2.43 and 0.867,9660 and 8390,10100 and 9030,-0.404 (inactive),0.698,0.71 (inactive)
O=C(O)c1cc(Br)ccc1NS(=O)(=O)c1ccc(Cl)cc1,0.854 (inactive),0.75,8540,10000,-0.163 (inactive),-0.343,0.495 (inactive)
Cc1ccc(CN2CCN(c3ncnc4sccc34)CC2=O)cc1,0.911 (inactive),1.87,4200,4610,-0.0356 (inactive),-0.417,3.8 (active)
O=C(Nc1cccc(-c2nn[nH]n2)c1)c1cccc(F)c1,0.949 (inactive),0.795,8970,9450,1.21 (inactive),-0.523,0.385 (inactive)
O=C(O)c1cnn(-c2ccccc2)c1,0.883 (inactive),0.82,8690,9840,-0.738 (inactive),0.631,1.16 (inactive)
CCC1C(=O)N(C)CCN1C(=O)Nc1nc(C)ns1 (centres undefined),1.02 (inactive),1.35,8670,8510,-0.0427 (inactive),-0.105,-0.49 (inactive)
NC(=O)NC(Cc1ccccc1)C(=O)O (centres undefined),0.889 (inactive),0.725,8700,9790,-0.32 (inactive),-0.255,0.66 (inactive)

Compound,"fold change [1, 4]","fold change [1, 5]","cell count [1, 6]","cell count [1, 7]","z-score [2, 8]","z-score [2, 9]",z-score [3]
Cc1nn(C)cc1-c1ccnc(NCc2nc(-c3ccccc3)no2)n1,0.84 (inactive),1.25,7970,9490,-0.588 (inactive),1.31,0.09 (inactive)
COc1nc2ccccc2cc1-c1nnc2ccccn12,0.94 (inactive),1.24,7160,7610,-0.729 (inactive),-1.23,-0.505 (inactive)
Cc1cccc(C)c1OCC(=O)O,0.919 (inactive),0.272,8740,9510,0.26 (inactive),0.0496,0.75 (inactive)
O=C(O)c1ccc(-c2ccccc2[N+](=O)[O-])o1,0.891 (inactive),0.452,8650,9710,-0.508 (inactive),-0.463,0.32 (inactive)
CCc1ccccc1-c1cc(C)nc(N)n1,0.887 (inactive),1.81,8420,9490,-0.131 (inactive),-1.38,-0.555 (inactive)
O=C(c1cccc(=O)[nH]1)N(Cc1cccnc1)Cc1ccc2c(c1)OCO2,0.964 (inactive),1.96,9470,9830,-0.318 (inactive),0.234,-0.17 (inactive)
NC(=O)c1cncc(Br)c1,0.888 (inactive),0.503,8870,9990,0.375 (inactive),-0.195,0.76 (inactive)
COC1C=CO[C@@]2(C)Oc3c(C)c(O)c4c(O)c(c5c(c4c3C2=O)NC2(CCN(CC(C)C)CC2)N=5)=NC(=O)C(C)=CC=CC(C)C(O)C(C)C(O)C(C)C(OC(C)=O)C1C (some centres undefined),0.889 (inactive) and 0.859 (inactive),1.03 and 1.09,7260 and 7580,8160 and 8820,-0.0325 (inactive),0.718,1.02 (inactive)
O=S(=O)(O)CCN1CCOCC1,0.906 (inactive),0.601,8760,9670,-0.907 (inactive),-0.75,0.715 (inactive)
C=CCn1cc(-c2nc3c([nH]2)c(-c2cccnc2)nn3C)c(C)n1,0.874 (inactive),0.787,8680,9940,-1.29,2.45,-0.47 (inactive)
O=C(O)c1ccc(-c2ccccc2C(F)(F)F)o1,0.879 (inactive),0.45,8380,9530,0.000745 (inactive),-0.553,0.155 (inactive)
CN(C)C(=O)c1cc(-c2[nH]ncc2-c2ccccc2)c[nH]1,0.875 (inactive),0.578,7590,8680,1.27 (inactive),0.199,-0.655 (inactive)
OCCN1CC(O)C(O)C(O)C1CO (centres undefined),0.949 (inactive) and 0.938 (inactive),1.7 and 0.717,10100 and 10300,10600 and 11000,-0.386 (inactive),0.318,0.805 (inactive)
O=C(Nc1nncs1)NC1Cc2ccccc2C1,0.87 (inactive),1.52,8130,9340,-0.741 (inactive),-0.221,-0.6 (inactive)
CCn1ncc(NC(=O)Cn2cc(-c3ncnc4ccsc34)cn2)n1,0.848 (inactive),1.75,8160,9620,-0.432 (inactive),-0.147,-0.53 (inactive)
Cn1c(=O)ccc2ccccc21,0.892 (inactive),0.453,8490,9520,-0.16 (inactive),0.0614,0.32 (inactive)
Cn1c(=O)c(O)c(O)c2ccccc21,0.815 (inactive),0.99,4980,6110,-0.227 (inactive),-0.541,-2.27 (inactive)
O=C(NCC(c1ccccc1)c1ccccc1)Nc1nncs1,0.844 (inactive),1.57,7570,8970,-0.117,3.64,1.59 (inactive)
CC1(C)CC(=O)c2sc(N3CCOCC3)nc2C1,0.909 (inactive),0.788,8160,8970,0.786 (inactive),-0.0343,0.025 (inactive)
Cc1cnc(CN(C)C(=O)c2n[nH]c3ccccc23)[nH]1,0.891 (inactive),1.39,8830,9910,0.305 (inactive),-0.304,-0.445 (inactive)
COc1cc(CC2COC(=O)C2Cc2ccc(O)c(OC)c2)ccc1O (centres undefined),0.888 (inactive),0.681,8440,9500,-1.09 (inactive),-0.0925,-0.07 (inactive)
Cc1csc2ncnc(-c3cccc4cccnc34)c12,0.931 (inactive),0.756,8530,9170,-0.57 (inactive),-0.471,-0.505 (inactive)
CC(C)(C)c1cn(C2CCN(C(=O)c3cnc4ccccc4n3)CC2)nn1,0.867 (inactive),1.26,7870,9080,0.15 (inactive),-0.382,-0.44 (inactive)
